In the library only some 3.7% were active in any assay of this set; here they are far more common.
PfHsp90 set2 – growth inhibition of PfHsp90-expressing yeast, primary screen, antimalarial PfHsp90 inhibitor project, S. cerevisiae, BacTiter-Glo luminescence, single point, set 2. 310,000 compounds, 0.32% hits. inhibition, % at 9.4 µM. BacTiter-Glo ATP, 48 h; yeast lacking PDR1 and PDR3 efflux regulators;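 active means every replicate shows inhibition above about 80%, whatever the replicate mean, limit read from the data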;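 further: 0% = DMSO neutral controls and 100% = 20 µM radicicol positive controls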
TIM10 inh – growth inhibitors of isogenic TIM10 control yeast, primary screen, counter-screen for tim10-1 yeast inhibitor project, luminescence, uHTS | S. cerevisiae TIM10 strain growth, BacTiter-Glo luminescence, 24 h | 330,000 compounds, 1.4% hits | AID 463195, 2010 | inhibition, % at 10 µM;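 active means inhibition of 40% or more at the single tested concentration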;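 further: wild-type TIM10 isogenic control strain grown at permissive 25 °C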
V-ATPase pH – regulators of yeast V-ATPase proton pumping, primary screen, pHLuorin cytosolic pH fluorescence; S. cerevisiae; 350,000 compounds, 0.37% hits; response, % at 10 µM; AID 504577, 2011; in the data active means response mostly above about 7.3%, no sharp cut-off; inactive means mostly below about 5.4%; further: actives read high
tim10-1 inh – growth inhibitors of tim10-1 mutant yeast, primary screen, luminescence, uHTS; S. cerevisiae tim10-1 ts strain growth, BacTiter-Glo, 24 h; inhibition, % at 20 µM; 330,000 compounds, 2.2% hits;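 active means inhibition of at least 40%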;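 further: mutant grown at 25 °C; 0% = DMSO wells with yeast and 100% = wells holding no yeast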
tim23-1 inh – growth inhibitors of tim23-1 mutant yeast, primary screen, luminescence, uHTS. inhibition, % at 20 µM. S. cerevisiae tim23-1 growth, BacTiter-Glo luminescence, 24 h. 330,000 compounds, 1.3% hits;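 active means growth inhibition of the mutant yeast at or above 50%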;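 further: temperature-sensitive mutant grown at 25 °C; plate controls were DMSO-treated mutant yeast for no effect and medium wells lacking yeast for full effect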
tim23-1 confirm – tim23-1 mutant yeast growth inhibitors, confirmation, luminescence, single concentration; inhibition, % at 20 µM; shares compounds with tim23-1 inh; AID 463218, 2010; 4,400 compounds, 83% hits; S. cerevisiae tim23-1 growth, BacTiter-Glo luminescence, 24 h;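 active means inhibition above about 39% in either of two replicate wells at 20 µM, limit read from the data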;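 further: temperature-sensitive tim23-1 mutant grown at 25 °C; 0% = DMSO wells with yeast and 100% = medium wells without yeast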
* marks the source's active call; other numbers are inactive results; / = no result given.

SMILES	PfHsp90 set2	TIM10 inh	V-ATPase pH	tim10-1 inh	tim23-1 inh	tim23-1 confirm
CC(NC(=O)/C=C/c1cnc2ccccc2n1)C12CC3CC(CC(C3)C1)C2 (stereo not given)	-12.0	38.9	-0.2	34.5	59.6*	50.0*
O=C(NCCCNC(=O)c1ccccn1)c1ccc(F)cc1	9.4	8.2	-1.1	-19.4	-0.5	/
O=C(Nc1ccc(F)cc1)c1ccc(S(=O)(=O)N2CCCC2)cc1	-10.7	-17.2	2.4	18.7	21.3	/
CCOc1cccc(CN2CCC(Oc3ccc(C(=O)N4CCCC4)cc3)CC2)c1O	/	/	-2.0	/	/	/
O=C(NC(=S)Nc1ccccn1)c1ccccc1	26.2	14.9	-4.4	28.0	50.2*	27.9
Oc1ccc(Br)cc1C=Nc1ccc2c3c(cccc13)CC2	31.6	21.1	-1.4	21.3	63.5*	60.4*
NC(=S)NNc1cc(Cl)cc(Cl)c1	-4.0	2.7	3.9	12.4	57.7*	69.8*
C=CCN=c1scc(-c2ccco2)n1/N=C/c1ccc(O)c(O)c1O	14.9	-5.7	2.0	-9.5	64.0*	61.7*
Cc1cc(Cl)n2c(nc3ccccc32)c1C#N	/	/	-35.1	/	/	/
Cc1ccc(OCC(=O)N2CCN(c3nnc(-c4ccc(C)cc4)c4ccccc34)CC2)cc1	/	15.5	-2.3	23.4	21.5	/
CCCCn1c(N)c(N(CCC(C)C)C(=O)c2ccc3c(c2)OCCO3)c(=O)[nH]c1=O	/	21.5	-1.2	30.2	58.7*	55.6*
O=C1OCCN1C(=O)[C@H]1[C@H](c2ccc(F)cc2)C(c2ccc(F)cc2)=NN1c1ccccc1	-35.0	23.7	-0.6	25.3	35.7	/
Oc1ccc(/C=N/N(c2ccccc2)c2ccccc2)cc1O	1.1	20.8	-0.1	31.1	68.4*	44.6*
CCOC(=O)N1CCC(NC(=O)c2oc3c(C)c(C)ccc3c2C)CC1	-3.8	29.7	-3.4	36.9	59.8*	58.1*
CCOC(=O)C1CCN(c2cc3c(cc2NC(=O)c2ccc(F)cc2)n(C)c(=O)n3C)CC1	8.6	15.6	-2.6	20.4	13.2	/
Cn1ccnc1SCC(=O)n1c2c(c3ccccc31)CCCC2	-7.3	38.6	1.2	29.1	50.8*	41.5*
CN(C(=O)COC(=O)C12CC3CC(CC(Cl)(C3)C1)C2)c1ccccc1	/	26.4	6.6	23.0	56.2*	44.1*
Cc1ccc(C(=O)SC2=NCCS2)cc1	25.1	25.8	-1.9	2.7	73.2*	49.3*
Cc1ccc(C)c(OC(C)C(=O)Nc2nccs2)c1 (stereo not given)	-4.9	-3.9	-1.6	13.2	22.2	/
CCc1ccc(C2CC(=O)NC(SCC(=O)OC(C)C)=C2C#N)cc1 (stereo not given)	14.7	12.4	0.9	31.9	55.1*	57.4*
CCOC(=O)c1nnc(-c2ccccc2)nc1Oc1ccccc1Cl	/	38.6	-1.2	34.3	53.2*	55.6*
COc1ccccc1-c1sc2ccccc2c1-c1ccc(OCCN2CCCCC2)cc1	3.4	-112.2	0.7	12.5	52.0*	37.0
CC(=O)NC(c1ccccc1)c1cc(Cl)c2cccnc2c1O (stereo not given)	106.5*	3.6	-3.0	14.8	55.5*	67.0*
CCCCC(C(=O)O)C(C)CC(=O)Nc1nccs1 (stereo not given)	14.8	-9.8	-2.9	-2.9	9.9	/
N#Cc1ccccc1OCC(=O)NC1CCCCCC1	/	/	-3.2	/	/	/
SMILES	PfHsp90 set2	TIM10 inh	V-ATPase pH	tim10-1 inh	tim23-1 inh	tim23-1 confirm
NC(=O)CSc1nnc(-c2cccc(S(=O)(=O)N3CCOCC3)c2)n1C1CCCCCC1	/	9.5	-5.2	-7.8	-1.2	/
CCn1ccnc1CN(C)Cc1cn(-c2cccc(C)c2)nc1-c1cccc(F)c1	-3.7	29.1	-1.1	7.7	39.9	/
COCCCNC(=O)c1cn(C)c(=O)c2c1c1ccccc1n2C	-0.6	3.5	1.4	16.5	12.2	/
COc1ccc(NCC(=O)Nc2c(C)cccc2C)cc1S(=O)(=O)N1CCOCC1	/	/	-1.2	/	/	/
Cc1ccc(NC(=O)c2cc(NC(=O)c3ccco3)ccc2N2CCOCC2)cc1	20.9	33.0	7.5	26.4	46.3	/
Cc1ccc(NC(=O)C2CCCC2)cc1S(=O)(=O)N1CCOCC1	8.3	12.3	1.4	8.2	16.1	/
CCOC(=O)CSc1nnc(-c2ccc(S(=O)(=O)N3CCC(C)CC3)cc2)o1	7.8	-2.8	-2.6	29.6	19.7	/
Cc1ccc(F)cc1NS(=O)(=O)c1ccc(Cl)s1	-3.5	27.6	-1.5	39.9	50.6*	49.8*

Screens from PubChem BioAssay.
